A selection: hits, their analogues and other compounds. The true share with any hit is near 4%.
TRHR enhancer – allosteric enhancers of human TRH receptor. P34981. TRHR cells, fluo-8 calcium fluorescence, EC20 TRH enhancement. enhancement, % at 2 µM. hit rate 0.66% among 360,000. AID 493056; in the data active means enhancement above about 30%; further: 0% is about no effect
Target sequence (P34981 whole entry, looked up): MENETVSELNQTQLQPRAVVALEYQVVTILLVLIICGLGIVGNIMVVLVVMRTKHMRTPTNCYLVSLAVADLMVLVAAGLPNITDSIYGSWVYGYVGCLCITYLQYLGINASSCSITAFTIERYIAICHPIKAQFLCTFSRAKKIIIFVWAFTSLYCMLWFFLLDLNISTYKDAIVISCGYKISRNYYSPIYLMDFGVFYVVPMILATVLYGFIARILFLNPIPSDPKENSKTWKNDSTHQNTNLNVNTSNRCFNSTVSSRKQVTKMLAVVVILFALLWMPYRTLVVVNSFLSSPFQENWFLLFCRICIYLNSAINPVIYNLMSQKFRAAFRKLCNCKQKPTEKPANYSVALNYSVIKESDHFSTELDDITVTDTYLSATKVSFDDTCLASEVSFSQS
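TRHR-expressing cells loaded with fluo-8 calcium dye were read kinetically (ex 480/em 530) during compound addition, then stimulated with an EC20 of TRH (10 nM final). Enhancement of the Gq-mediated intracellular calcium response was scored.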
GRP78 ERSR act – inducers of ER stress response in human glioma cells; AID 602332; Potency, µM, inactives show top-dose activation, actives largely listed as activators; hit rate 0.02% among 420,000; U87-MG GRP78 promoter luciferase reporter, 16 h; active means well fitted activation curve with a large enough effect; inconclusive means small, poorly fitted or top-dose-only effect; inactive means no such curve, though single readings can be large or run the other way; further: potency means the concentration at half of the fitted maximal effect; series mostly up to about 76 µM; % of control where 0% means no effect; nearly all actives have a fitted effect of over 35% in size
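Stably transfected U87-MG glioma cells carrying a GRP78-based luciferase sensor; 16 h compound incubation. Luminescence end-point read 10 min after Bright-Glo addition at room temperature.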
TRHR ag – TRH receptor (human) agonism | P34981 | TRHR cells, calcium flux fluo-8, FDSS agonist mode | activation, % at 2 µM | hit rate 0.18% among 360,000 | AID 493084; further: 0% is about no effect
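TRHR-expressing cells, plated overnight in medium with 10% serum, were loaded with fluo-8 calcium dye at room temperature. After a 10 s baseline, library compound was pin-added and calcium release was recorded kinetically (ex 480/em 530) as agonist response.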
D1 PAM – potentiators of human D1 dopamine receptor; hit rate 0.036% among 360,000; P21728; HEK293 TREx D1 cells, calcium flux, dopamine EC20 potentiation; potentiation, % at 10 µM; in the data active means potentiation above about 30%; further: 0% is about no effect
D1 agonist – human D1 receptor agonism. P21728. hit rate 1% among 360,000. HEK293 T-REx D1 cells, calcium flux, agonist mode. AID 504660. activation, % at 2 µM; further: 0% is about no effect
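Agonism was scored from calcium flux recorded over 180 s (1 read/s) after pintool compound addition, following a 10-cycle baseline. Cells were inducible force-coupled HEK293 TREx D1, plated overnight at 30 C and loaded with no-wash calcium dye.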
D1 antag – antagonists of human D1 dopamine receptor | P21728 | HEK293 TREx D1 cells, calcium flux, dopamine EC80; hits give low values | activity change, negative = inhibition, % at 10 µM | hit rate 3.2% among 360,000 | AID 504652; in the data active means activity change below about -30%; further: on the % scale 0 is the no-effect control and ±100 the full control effect
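Compound effects on dopamine-evoked calcium signalling were measured in tetracycline-induced HEK293 Trex D1 cells. Dopamine at EC80 followed a 180 s compound pre-read, and fluorescence was tracked kinetically for 180 s more.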
Numbers without * were called inactive; ? = inconclusive; · = no result given. Unless noted, no stated cut-off is given here; in the data, active means activation above about 30%; inactive means the rest.

SMILES	TRHR enhancer	GRP78 ERSR act	TRHR ag	D1 PAM	D1 agonist	D1 antag
Cc1ccc(C(=O)NNC(=O)c2ccc(NS(=O)(=O)c3cccs3)cc2)o1	32*	-3%	0	-3	3	12
Cc1sc2ncnc(SCC(=O)N3CCCC(C(N)=O)C3)c2c1C (configuration not stated)	3	-5%	0	2	5	7
Cc1ccc2c(c1)c(=O)c(C(=O)c1ccc3c(c1)OCO3)cn2Cc1cccc(F)c1	4	-4%	0	-3	2	-66*
Cc1nnc2ccc(-c3cccc(NC(=O)c4ccco4)c3)nn12	-7	0%	3	-12	0	-33*
COc1ccc(C2/C=C\CN(C(=O)C3CCCC3)[C@H](Cc3ccccc3)C(=O)N2Cc2ccc(F)cc2)cc1 (some centres not stated)	2	-3%	0	9	5	-37*
CCCCCCCCCCOC(=O)Cn1c(COc2cccc(C)c2)[n+](C)c2ccccc21	-6	-8%	0	7	116*	-19
CC1CCCCN1CCNC(=O)c1ccc2c(=O)n(CCc3ccccc3)c(=O)[nH]c2c1 (configuration not stated)	3	-6%	1	-4	1	·
COc1ccccc1NC(=O)C1=C(C)Nc2nc(CCCO)nn2C1c1ccc2c(c1)OCO2 (configuration not stated)	1	-1%	0	-6	3	6
Cc1cccc(Cc2ccc(Cl)nn2)c1	-1	4%	0	-1	3	-38*
Clc1ccccc1Cn1nnc2c(NCCN3CCOCC3)ncnc21	4	-3%	0	0	-1	6
Cc1cc(NC(=S)N(CCN2CCCCC2)Cc2ccco2)ccc1Cl	3	-3%	1	-10	1	-38*
CN(CC(=O)Nc1ccc(F)cc1)C(=O)c1ccncc1	0	-4%	0	-8	6	-5
CCOC(=O)c1cnc2ccc(OC)cc2c1NCc1ccccc1	-7	-5%	0	-2	1	-8
Cc1cccnc1NC(=O)c1cccc(S(=O)(=O)NCc2ccccc2)c1	-2	1%	0	-1	4	1
CC(=O)NC/C(C)=N\Nc1ccc([N+](=O)[O-])cc1	0	-3%	11	-4	35*	1
COc1ccc(OCC(O)CNC(=O)Nc2ccc(F)cc2)cc1 (configuration not stated)	2	-11%	0	-13	1	-38*
Oc1c(Cl)cc(Cl)cc1Sc1cc(Cl)cc(Cl)c1O	-7	-3%	1	-5	28	-56*
O=C(NCc1cccc(Cl)c1)c1cc2c(s1)-c1ccccc1SC2	-1	·	2	-3	16	0
O=C(OCC(=O)c1ccc[nH]1)C1=COCCO1	3	-4%	1	-3	5	6
CCC(O)CC(C(=O)NNc1ccccc1)C(=O)NNc1ccccc1 (configuration not stated)	-1	-5%	0	-2	0	-3
Cc1cccc(CSc2nc3sc(C)c(C)c3c(=O)n2Cc2ccco2)c1	3	-1%	2	-2	3	25
Cc1nc2ccccn2c(=O)c1CCN1CCC(C(=O)c2ccc(F)cc2)CC1	-3	0%	0	-6	1	-34*
O=C(NCc1ccccc1Cl)c1ccc2oc(=O)n(Cc3ccccc3)c2c1	4	-1%	1	1	9	-33*
Cc1nnc2ccc(-c3cccc(NS(=O)(=O)c4ccccc4[N+](=O)[O-])c3)nn12	9	6%	0	1	3	4
O=C1CCc2cc(S(=O)(=O)N3CCC(C(=O)NC4CCCC4)CC3)ccc2N1	8	-2%	0	-4	0	-31*
SMILES	TRHR enhancer	GRP78 ERSR act	TRHR ag	D1 PAM	D1 agonist	D1 antag
Cc1ccc(Sc2ccc(NC(=O)CCl)cc2)c(C)c1	-2	?	0	-7	16	-73*
COC(=O)c1ccc2cc(F)cc(C)c2n1	·	0%	·	·	·	·
COc1ccc(CC(=O)NC2CCCCCC2)c(OC)c1	7	-3%	-2	-1	2	-1
CCOC(=O)/C=c1\s/c(=C\c2ccccc2C)c(=O)n1CC(=O)NCc1ccc2c(c1)OCO2	-1	-1%	0	-10	5	-57*
COc1cc(CNCCc2ccc(S(N)(=O)=O)cc2)ccc1OCc1ccc(Cl)cc1	3	-2%	1	-10	19	-7
Cc1cccc(Cn2cc(S(=O)(=O)c3ccccc3)c(=O)c3cc(F)c(N4CCOCC4)cc32)c1	38*	-3%	1	-3	-2	-5
C=CCn1c(SCC(=O)N(C)C2CCCCC2)nnc1C1CC1	·	1%	·	·	·	·
C=CCc1cccc2cc(-c3nc4ccc(C)cc4[nH]3)c(=O)oc12	-8	2%	8	3	66*	-42*
Cc1cccc2sc(N(CCCN(C)C)C(=O)COc3ccccc3)nc12	27	·	3	-2	64*	1
COC(=O)c1sc(S(=O)(=O)N2CCN(c3ccccc3)CC2)c(C(=O)OC)c1C	-1	-1%	0	-3	1	-18
COC(=O)C(C)Oc1ccc(Cc2ncc(C(F)(F)F)cc2Cl)cc1 (configuration not stated)	13	-4%	0	-10	14	-37*
O=C(CS(=O)c1cccc(C(F)(F)F)c1)Nc1ccccc1Cl (configuration not stated)	7	-4%	1	-8	4	-47*
Cc1ccc(CNC(=O)CSc2nnc(CNC(=O)c3ccc(F)cc3)o2)cc1	·	-3%	·	·	·	·
CCOc1ccc(N2C(=O)C3=C(C(c4ccc(Cl)cc4)=NCCN3)C2c2cccnc2)cc1 (configuration not stated)	4	-3%	0	-4	1	-47*
O=CNC1CCCc2c1[nH]c1ccc(Cl)cc21 (configuration not stated)	-3	2%	-1	-2	2	-37*
O=C(COC(=O)C1CCN(S(=O)(=O)c2cccs2)CC1)Nc1ccc(F)c(F)c1F	-5	-1%	0	-5	10	-36*
COCc1ccc(CN2CCC(N3CCC(C(=O)N4CCCC4)CC3)CC2)o1	-5	-4%	0	4	3	-9
COc1cc(CN2CCC(C(=O)NC3CCCC3)CC2)cc(OC)c1O	3	-1%	0	-8	3	1
COc1ccc(C2=NS(=O)(=O)N(C)C(C(=O)Nc3ccc(OC(F)(F)F)cc3)=C2)cc1	0	·	1	-2	4	-37*
COc1ccc2c(c1)CCC/C2=N/OC(=O)c1ccccc1OC	-2	2%	0	-4	20	-33*
COCCNc1nc2c(c(=O)n(C)c(=O)n2C)n1Cc1cccc(C)c1	-1	-7%	0	-9	0	-50*

Screening data deposited in PubChem by National Center for Advancing Translational Sciences (NCATS).
